In the library only some 10% were active in any assay of this set; here they are far more common.
HEK cytotox – cytotoxic compounds in HEK 293 cells | hit rate 6.6% among 94,000 | Potency, µM (titrated, usually from 115 µM), usual class: inhibitors | HEK 293 viability, ATP luminescence (CellTiter-Glo), 48-72 h; further: nearly all actives have a fitted effect of over 60% in size
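Pintool-delivered compounds were incubated with HEK 293 cells (250 cells/well) at 37 degree Celsius for 48 or 72 hr. ATP-dependent luminescence (CellTiter-Glo) then reported remaining viable cells.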
NPR1 antag – human Npr1 receptor antagonism; HEK293 hNpr1 GloSensor cGMP, ANP-stimulated luminescence; Potency, µM (highest dose often 46.3 µM), actives largely listed as inhibitors; hit rate 1.6% among 76,000; AID 1347048; calls by dose curve; further: nearly all actives have a fitted effect of over 60% in size
Target sequence (P16066 whole entry, looked up): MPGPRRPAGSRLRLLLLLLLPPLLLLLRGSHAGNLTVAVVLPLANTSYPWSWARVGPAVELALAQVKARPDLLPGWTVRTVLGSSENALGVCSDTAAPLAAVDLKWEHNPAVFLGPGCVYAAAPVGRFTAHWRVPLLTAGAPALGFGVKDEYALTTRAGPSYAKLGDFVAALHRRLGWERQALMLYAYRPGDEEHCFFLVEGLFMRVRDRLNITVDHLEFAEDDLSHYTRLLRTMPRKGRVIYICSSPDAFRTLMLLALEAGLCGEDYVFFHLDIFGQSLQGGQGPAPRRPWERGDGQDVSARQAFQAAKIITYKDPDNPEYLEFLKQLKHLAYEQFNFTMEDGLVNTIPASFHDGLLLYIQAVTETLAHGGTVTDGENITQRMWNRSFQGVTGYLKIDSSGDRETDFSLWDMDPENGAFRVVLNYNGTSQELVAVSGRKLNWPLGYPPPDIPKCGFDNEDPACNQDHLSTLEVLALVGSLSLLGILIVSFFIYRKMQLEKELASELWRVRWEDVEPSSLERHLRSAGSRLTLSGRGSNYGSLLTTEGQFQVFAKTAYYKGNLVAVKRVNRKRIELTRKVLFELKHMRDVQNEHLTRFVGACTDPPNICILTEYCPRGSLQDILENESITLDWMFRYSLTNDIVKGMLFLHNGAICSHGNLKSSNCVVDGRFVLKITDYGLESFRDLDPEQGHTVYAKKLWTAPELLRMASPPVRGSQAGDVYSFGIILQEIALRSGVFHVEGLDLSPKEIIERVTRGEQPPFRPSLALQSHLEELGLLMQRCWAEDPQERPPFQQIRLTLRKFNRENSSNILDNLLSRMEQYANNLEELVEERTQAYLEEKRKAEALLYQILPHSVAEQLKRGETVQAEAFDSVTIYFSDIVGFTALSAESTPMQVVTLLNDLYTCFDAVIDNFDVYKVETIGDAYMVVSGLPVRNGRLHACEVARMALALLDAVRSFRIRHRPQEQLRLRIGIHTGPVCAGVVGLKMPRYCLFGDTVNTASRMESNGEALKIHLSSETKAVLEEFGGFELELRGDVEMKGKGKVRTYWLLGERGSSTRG
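Compound pre-incubated 30 min at room temperature on GloSensor-loaded HEK293 cells stably carrying hNpr1 and the pGS-40F cGMP biosensor. Stimulation uses hNppA at 0.1 nM final; luminescence is taken at baseline and 20 min post-agonist.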
NIH3T3 tox – cytotoxic compounds in NIH 3T3 cells; NIH 3T3 viability, CellTiter-Glo ATP luminescence, 48-72 h; Potency, µM (top dose mostly 96.7 µM), most hits filed as inhibitors; AID 1345082; hit rate 4.3% among 94,000; further: nearly all actives have a fitted effect of over 55% in size
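ATP-dependent luminescence (CellTiter-Glo) served as the viability signal for NIH 3T3 cells treated with compound for 48 or 72 hr at 37 °C.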
Luciferase inh – blocks purified firefly luciferase enzyme activity. AID 1347043. purified P. pyralis luciferase, luminescence, biochemical. hit rate 2.5% among 76,000. Potency, µM (titrated, usually from 115 µM), most hits filed as inhibitors; further: nearly all actives have a fitted effect of over 65% in size
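Luminescence read by CCD imaging after purified firefly luciferase (10nM final) was added to substrate buffer holding 10uM D-luciferin and 10uM ATP, pH 7.5, pre-dosed with compound.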
GPT2 inh – blocks human glutamate pyruvate transaminase 2; Recombinant GPT2, coupled pyruvate oxidase/HRP Amplex Red fluorescence; Q8TD30; Potency, µM (titrated, usually from 57.7 µM), hits mostly inhibitors; hit rate 0.25% among 100,000; further: nearly all actives have a fitted effect of over 60% in size
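Fluorescence of coupled pyruvate oxidase/HRP/Amplex Red system (50uM Amplex, 30 min, dark) reports pyruvate formed by GPT2. Enzyme reaction: 10ng/uL GPT2, 2mM L-alanine, 250uM a-KG, 30 min room temperature, pH 7.5; 50uM AOA control.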
Npr1 antag conf – confirmation of human Npr1 natriuretic peptide receptor antagonists. shares compounds with NPR1 antag. Potency, µM (highest dose often 57.6 µM), usual class: inhibitors. HEK293 hNpr1 cGMP GloSensor luminescence, ANP-stimulated. hit rate 76% among 1,400; calls by dose curve; further: nearly all actives have a fitted effect of over 70% in size
Npr2 selectivity – selectivity test of Npr1 antagonists against human Npr2. HEK293 hNpr2 GloSensor cGMP luminescence, CNP-stimulated. hit rate 67% among 1,400. shares compounds with NPR1 antag. Potency, µM (series often up to 57.6 µM), actives largely listed as inhibitors; calls by dose curve; further: nearly all actives have a fitted effect of over 70% in size
FLuc inh counter – FLuc enzyme inhibition, Npr1 counter-screen; hit rate 0.7% among 1,400; shares compounds with NPR1 antag; purified FLuc enzyme, luminescence, Km substrate; Potency, µM (series often up to 57.6 µM), hits mostly inhibitors
GloSensor cGMP – control cell line activity, Npr1 antagonist counter-screen; shares compounds with NPR1 antag; HEK293 GloSensor cGMP, SNP-stimulated, luminescence; Potency, µM (highest dose often 57.6 µM), most hits filed as inhibitors; hit rate 69% among 1,400; AID 1347051; calls by dose curve; further: nearly all actives have a fitted effect of over 70% in size
Large screens that a line does not name were inactive (follow-up assays come after a bar, where shown). Unless noted, the call rests on the fitted dose curve; in most records, active means well fitted curve in the direction sought with a large enough effect; inconclusive means small, poorly fitted or top-dose-only effect, or another doubt; inactive means no such curve, though single readings can be large; an effect the other way counts as inactive or inconclusive.

COc1ccc(-c2noc(CC3CCN(C(=O)CCc4ccccc4)CC3)n2)cc1	HEK cytotox 35µM, NPR1 antag 13µM, NIH3T3 tox inconclusive | Npr1 antag conf 19µM | Npr2 selectivity 22µM | FLuc inh counter inactive | GloSensor cGMP 17µM
COc1ccc(NC(=O)c2cc3n(n2)CC(c2ccc4c(c2)OCO4)OC3)cc1Cl (stereo not given)	HEK cytotox inconclusive, NPR1 antag inconclusive | Npr1 antag conf inconclusive | Npr2 selectivity inactive | FLuc inh counter inactive | GloSensor cGMP inconclusive
Cc1nn(-c2ccccc2)c2c1C(C1CC1)N(C1CCN(Cc3ccc(C(F)(F)F)cc3)CC1)C2=O (stereo not given)	none (no result: NPR1 antag, Luciferase inh, GPT2 inh)
COc1cc(CN2CCC(C)(NC(C)=O)CC2)cc(-c2ccncc2)c1	none (no result: HEK cytotox, NPR1 antag, NIH3T3 tox, Luciferase inh, GPT2 inh) | Npr1 antag conf 22µM | Npr2 selectivity 8.9µM | FLuc inh counter inactive | GloSensor cGMP inactive
CCCc1noc(-c2cn(C3CCN(C(=O)c4cc(F)cc(F)c4)CC3)nn2)n1	HEK cytotox inconclusive
COc1ccc(C(=O)N2CCC3(CC2)N=C(c2ccc(Cl)cc2)NO3)cc1	HEK cytotox inconclusive, NPR1 antag 10µM | Npr1 antag conf 17µM | Npr2 selectivity 19µM | FLuc inh counter inactive | GloSensor cGMP 9.7µM
Cn1cccc1CN1CCn2c(nn(-c3ccc(Cl)cc3)c2=O)C1	HEK cytotox inconclusive, NIH3T3 tox inconclusive (no result: NPR1 antag, Luciferase inh) | Npr1 antag conf inconclusive | Npr2 selectivity inconclusive | FLuc inh counter 14µM | GloSensor cGMP inconclusive
Cc1nc(N2CCC(C(=O)NCc3cccc(Cl)c3)CC2)cc(C(F)(F)F)n1	HEK cytotox inconclusive, NPR1 antag 10µM, NIH3T3 tox inconclusive | Npr1 antag conf 19µM | Npr2 selectivity 19µM | FLuc inh counter inactive | GloSensor cGMP 17µM
CSc1ccc(NC(=O)C2CCN(C(=O)c3nnn4c3COC(c3ccc(C)cc3)C4)CC2)cc1 (stereo not given)	Luciferase inh inconclusive
Cc1nn2c(c1-c1ccccc1-c1ccccc1)N(Cc1ccc(O)cc1)CCC2	HEK cytotox 7.9µM, NPR1 antag 3.5µM, NIH3T3 tox 8.9µM | Npr1 antag conf 2.8µM | Npr2 selectivity 5µM | FLuc inh counter inactive | GloSensor cGMP 3.5µM
COc1ccc2[nH]c3c(c2c1)CCNC31CCN(C(=O)C2CCOCC2)CC1	none
CC(C)N(C)C(=O)Cn1ncc(N(C)CCc2ccccc2)cc1=O	none
O=C(O)CCC(=O)N1C[C@@H]2OCC(=O)N(Cc3ccccc3)[C@@H]2C1	none
CC1(C(=O)NC2CCOCC2)COCc2cnc(Nc3ccccc3)nc21 (stereo not given)	NIH3T3 tox inconclusive
CCN1c2cc(C(=O)Nc3ccc(OC)cc3)ccc2C(=O)N2CCCCC21 (stereo not given)	HEK cytotox inconclusive, NIH3T3 tox inconclusive
O=C(NC[C@H]1O[C@H](Cc2cc(-c3ccccn3)on2)CC[C@@H]1O)c1ccc2c(c1)OCO2	none
COc1ccc2nc(CO[C@H]3CN(Cc4ccc(OC)nc4)C[C@H]3F)[nH]c2c1	none
Cc1noc(C)c1-c1cc2c(cc(C)n2C)c(NCCN(C)C)n1	HEK cytotox inconclusive, NIH3T3 tox inconclusive, GPT2 inh inconclusive
CC1(CCCCc2ccccc2)COc2ccc(C(=O)NC3CC3)cc2N1 (stereo not given)	HEK cytotox inconclusive, NPR1 antag 20µM, NIH3T3 tox inconclusive | Npr1 antag conf 35µM | Npr2 selectivity 28µM | FLuc inh counter inactive | GloSensor cGMP 18µM
Cc1ccc(C(=O)N2CCC3(CC2)NCCc2c3[nH]c3ccccc23)s1	HEK cytotox inconclusive, NIH3T3 tox inconclusive
O=C(c1ccc(C(F)(F)F)cc1)N1CCn2c(nn(-c3ccncc3)c2=O)C1	HEK cytotox inconclusive, NPR1 antag inconclusive, NIH3T3 tox inconclusive | Npr1 antag conf 24µM | Npr2 selectivity inconclusive | FLuc inh counter inactive | GloSensor cGMP 22µM
COc1ccccc1-c1cccc(CN2CCCC(C(=O)NCc3cccs3)C2)c1 (stereo not given)	HEK cytotox inconclusive, NIH3T3 tox inconclusive (no result: NPR1 antag, Luciferase inh)
NS(=O)(=O)c1ccc(CCNC(=O)c2cc3n(n2)CC(c2ccc(Cl)cc2)OC3)cc1 (stereo not given)	HEK cytotox 45µM, NPR1 antag 14µM, NIH3T3 tox inconclusive | Npr1 antag conf 24µM | Npr2 selectivity inconclusive | FLuc inh counter inactive | GloSensor cGMP 24µM
COc1ccc(CC(=O)N2CCC(Cc3nc(-c4ccc(F)cc4)no3)CC2)cc1	HEK cytotox inconclusive, NPR1 antag 5.6µM, NIH3T3 tox inconclusive | Npr1 antag conf 7.7µM | Npr2 selectivity 6.9µM | FLuc inh counter inactive | GloSensor cGMP 6.1µM
COC(=O)c1ccc2nc(CO[C@H]3CN(Cc4ccc(Cl)cc4)C[C@H]3F)[nH]c2c1	HEK cytotox inconclusive, NPR1 antag 32µM, NIH3T3 tox 89µM | Npr1 antag conf 40µM | Npr2 selectivity 35µM | FLuc inh counter inactive | GloSensor cGMP 35µM
COc1ccc2[nH]c3c(c2c1)CCNC31CCN(C(=O)c2ccccc2F)CC1	HEK cytotox inconclusive, NIH3T3 tox inconclusive
O=C(N1C[C@@H](CO)[C@H](c2ccccn2)C1)C1(c2ccccc2)CCCC1	none
Cc1cc(NC(=O)Cc2c[nH]c3ncc(-c4ccccc4C)cc23)n(C)n1	HEK cytotox inconclusive, NPR1 antag 16µM, NIH3T3 tox inconclusive | Npr1 antag conf 31µM | Npr2 selectivity 28µM | FLuc inh counter inactive | GloSensor cGMP 28µM
Cn1c(CN2CCOC[C@H]2c2ncc(-c3ccc(Cl)cc3)[nH]2)nc2ccccc21	HEK cytotox 79.4µM, NPR1 antag 20µM, NIH3T3 tox inconclusive | Npr1 antag conf 31.4µM | Npr2 selectivity 28µM | FLuc inh counter inactive | GloSensor cGMP inconclusive
COc1cccc(CC(=O)N2CCC(N3CC4CC(C3)[C@H]3CCCC(=O)N3C4)CC2)c1 (stereo not given in full)	none
COCCCNC(=O)NCC(=O)N1CCCCCNC(=O)CC1c1ccccc1 (stereo not given)	none
Cn1cc(CN2CCOc3cc([S+](=O)([O-])Nc4ccccc4)ccc3C2)cn1	HEK cytotox inconclusive

Screens deposited in PubChem BioAssay by National Center for Advancing Translational Sciences (NCATS).
